Screens (PubChem)
PTAP TSG101 blk – blocks PTAP/TSG101 interaction to inhibit HIV-1 budding; Q99816; Fluorescence polarization, FITC-PTAP peptide / Tsg101 binding; Potency, µM (highest dose often 115 µM), for the others: at the highest dose activity change, negative = inhibition, hits mostly inhibitors; 340,000 tested, under 10 active; AID 493005; active = well fitted inhibition curve with a large enough effect in the main read-out, with a control signal flat, not every such curve was filed as active; inconclusive = small, poorly fitted or top-dose-only effect, or effect the other way, or a change in a side signal; inactive = no such curve, though single readings can be large or run the other way; also: potency is read from the fitted curve at half-maximal effect; % of control where 0% means no effect
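Tsg101 binding domain (10 uM final) was mixed with compound and a FITC-labeled PTAP peptide (50 nM final) in HEPES pH 7.5 buffer with NaCl, Tween 20, EDTA and TCEP; fluorescence polarization was read after 20 min at r.t.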
VDR inhibitor – inhibitors of human vitamin D receptor; VDR-SRC2-3 peptide fluorescence polarization, 2 h; P11473; actives 0.93% (n = 400,000); Potency, µM, for inactives: max response, negative = inhibition, most hits filed as inhibitors; also: potency is read from the fitted curve at half-maximal effect; % is scaled to controls: 0 for no effect and ±100 for the full control effect
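Inhibition of the VDR/SRC2-3 peptide interaction is quantified by fluorescence polarization. Compounds (23 nl, pintool) incubate with the reagents for 2 hours at ambient room temperature.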
TSHR antagonist – blocks TSH signaling through the human TSH receptor; P16473; TSHR-expressing cells, TSH-stimulated cAMP HTRF, 2 h; stronger effect = lower value; activity change, negative = inhibition, % at 11.5 µM; actives 0.2% (n = 330,000);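 active = activity change below a set negative limit, meaning inhibition stronger than a set level, cut at about -70% in these data; inconclusive = activity change between two set negative limits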; also: % is scaled to controls: 0 for no effect and ±100 for the full control effect
Target sequence (P16473 whole entry, looked up): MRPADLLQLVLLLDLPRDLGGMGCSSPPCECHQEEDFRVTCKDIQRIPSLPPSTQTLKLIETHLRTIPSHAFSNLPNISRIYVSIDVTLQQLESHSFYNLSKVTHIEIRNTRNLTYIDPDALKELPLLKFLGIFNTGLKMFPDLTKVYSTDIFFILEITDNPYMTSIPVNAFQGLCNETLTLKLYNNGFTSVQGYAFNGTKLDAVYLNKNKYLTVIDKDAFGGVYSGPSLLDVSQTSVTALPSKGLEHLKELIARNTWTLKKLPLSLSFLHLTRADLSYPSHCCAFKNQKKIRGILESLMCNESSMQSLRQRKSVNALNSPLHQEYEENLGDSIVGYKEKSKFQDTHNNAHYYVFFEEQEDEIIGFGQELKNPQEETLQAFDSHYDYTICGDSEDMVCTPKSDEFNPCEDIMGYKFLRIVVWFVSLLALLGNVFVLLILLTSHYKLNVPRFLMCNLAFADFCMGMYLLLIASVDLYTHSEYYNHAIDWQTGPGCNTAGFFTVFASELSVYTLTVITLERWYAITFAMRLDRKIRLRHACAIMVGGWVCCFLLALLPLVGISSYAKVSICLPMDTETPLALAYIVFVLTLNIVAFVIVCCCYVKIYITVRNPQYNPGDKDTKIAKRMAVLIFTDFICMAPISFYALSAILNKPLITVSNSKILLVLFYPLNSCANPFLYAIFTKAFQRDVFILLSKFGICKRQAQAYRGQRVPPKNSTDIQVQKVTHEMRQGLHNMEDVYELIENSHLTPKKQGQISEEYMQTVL
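Inhibition of cAMP made by TSHR-expressing cells under TSH stimulation (4nM final, EC80; 2 h, 37 deg C) is quantified with a one-step lysis HTRF kit, anti-cAMP cryptate versus cAMP-d2.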
PLK1 PBD inh – blocks phosphopeptide binding to human PLK1 polo-box domain. Plk1 PBD binding of FITC phosphopeptide, fluorescence polarization. Potency, µM, inactives show max response, negative = inhibition, actives largely listed as inhibitors. actives 2.8% (n = 360,000). AID 720504; also: potency is read from the fitted curve at half-maximal effect; series mostly up to about 57 µM; % is scaled to controls: 0 for no effect and ±100 for the full control effect; nearly all actives have a fitted effect of over 65% in size
uPA generation – inhibitors of cell surface uPA generation | cell surface uPA generation assay, qHTS | actives 0.31% (n = 330,000) | AID 540303 | Potency, µM (titrated, usually from 38.3 µM), for inactives: at the highest dose activity change, negative = inhibition, actives largely listed as inhibitors; active = well fitted inhibition curve with a large enough effect; inconclusive = small, poorly fitted or top-dose-only effect; inactive = no such curve, though single readings can be large or run the other way; tested in mouse RAW 264.7 cells; also: potency is read from the fitted curve at half-maximal effect; % is scaled to controls: 0 for no effect and ±100 for the full control effect; nearly all actives have a fitted effect of over 55% in size
USP1 UbRho – USP1-UAF1 deubiquitinase inhibition validated. shares compounds with VDR inhibitor. Ub-Rhodamine cleavage, fluorescence kinetic read. Potency, µM (top dose mostly 114 µM), without a hit: at the highest dose activity change, negative = inhibition, most hits filed as inhibitors. actives 50% (n = 50). AID 540327
VDR inh confirm – inhibits human vitamin D receptor, primary hit validation; shares compounds with VDR inhibitor; VDR-coactivator inhibition assay, qHTS confirmation; Potency, µM, usual class: inhibitors; actives 89% (n = 840); also: potency is read from the fitted curve at half-maximal effect
VDR FP fluor – blocks human VDR-coactivator binding in fluorescein assay. shares compounds with VDR inhibitor. VDR-coactivator binding, fluorescein fluorescence polarization. Potency, µM (series often up to 57.1 µM), without a hit: at the top dose activity change, negative = inhibition, usual class: inhibitors. actives 48% (n = 840). AID 602200; also: potency is read from the fitted curve at half-maximal effect
VDR bla reporter – inhibits human VDR in beta-lactamase reporter cells; VDR beta-lactamase reporter cells, FRET ratio; cells co-treated with VDR agonist LG190178; Potency, µM (top dose mostly 46.1 µM), for inactives: at the top dose activity change, negative = inhibition, hits mostly inhibitors; actives 23% (n = 840); shares compounds with VDR inhibitor; also: potency is read from the fitted curve at half-maximal effect; % is scaled to controls: 0 for no effect and ±100 for the full control effect
VDR cytotox – counter-screen for vitamin D receptor inhibitors: cytotoxicity; shares compounds with VDR inhibitor; cytotoxicity counter-screen, cell viability, qHTS; Potency, µM (doses to about 48.3 µM), for the others: at the highest dose activity change, negative = cytotoxicity, usual class: cytotoxic; actives 18% (n = 840); AID 602204;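 also: potency is read from the fitted curve at half-maximal effect; plate controls were DMSO for no effect and high-concentration cycloheximide for full effect; nearly all actives have a fitted effect of over 75% in size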
TbPYK inh – confirmation of Trypanosoma brucei pyruvate kinase inhibitors. Potency, µM (doses to about 76.9 µM), without a hit: at the top dose activity change, negative = inhibition, usual class: inhibitors. recombinant TbPYK, Kinase-Glo ATP luminescence. actives 67% (n = 890). shares compounds with PLK1 PBD inh. AID 720569; also: potency is read from the fitted curve at half-maximal effect; % is scaled to controls: 0 for no effect and ±100 for the full control effect; nearly all actives have a fitted effect of over 70% in size
TbPYK ADP-Glo – TbPYK inhibition, orthogonal confirmation; recombinant TbPYK, ADP-Glo luminescence, 60 min; Potency, µM (top dose mostly 76.9 µM), without a hit: at the top dose activity change, negative = inhibition, usual class: inhibitors; actives 62% (n = 890); shares compounds with PLK1 PBD inh; AID 720584; also: potency is read from the fitted curve at half-maximal effect; % is scaled to controls: 0 for no effect and ±100 for the full control effect; nearly all actives have a fitted effect of over 75% in size
The depositor's hits bear a star; ? = inconclusive; . = not tested or not shown. Only some compounds are listed: those with a hit (about 3.1% of all), similar ones and a draw of the others. Unless noted, calls follow the shape of the dose curve; as a rule, active = well fitted curve in the direction sought with a large enough effect; inconclusive = small, poorly fitted or top-dose-only effect, or another doubt; inactive = no such curve, though single readings can be large; an effect the other way counts as inactive or inconclusive.

SMILES	PTAP TSG101 blk	VDR inhibitor	TSHR antagonist	PLK1 PBD inh	uPA generation	VDR inh confirm	VDR FP fluor	VDR bla reporter	VDR cytotox	others
COc1cccc(CSc2nc3ccncc3n2CC(=O)Nc2ccc(OC)c(OC)c2OC)c1	.	12.4%	.	.	.	.	.	.	.
COc1ccc(CCNc2nc3ccccc3n3cnnc23)cc1OC	-0.6%	-1.8%	6.5	0.1%	2.8%	.	.	.	.
CC1=NOC(=O)/C1=C/c1ccc(-c2ccc(Cl)cc2)o1	.	.	-5.1	.	.	.	.	.	.
COc1cc(NC(=S)NCCCN2CCOCC2)c(OC)cc1Cl	-8.8%	16.2%	-0.3	-7.5%	0.5%	.	.	.	.
CCN1C(=O)/C(=C2/C=Cc3cc(C)ccc3N2CC)N(C)C1=S	-1.3%	1.3%	-17.4	0.2%	0.9%	.	.	.	.	TbPYK inh=35.5µM*;TbPYK ADP-Glo=-25.7%
Cc1[nH]cnc1C(=O)N/N=C/c1c(Cl)cccc1Cl	-2.6%	-16.4%	-1.7	1.2%	-9.3%	.	.	.	.	TbPYK inh=20µM*;TbPYK ADP-Glo=12.3%
COc1ccc(C(=O)/C=C/C(=O)N(CC(=O)NC2CCCCC2)CC2CCCO2)c(O)c1 (centres undefined)	-5.2%	8.91µM*	-48.4	6.7µM*	2.0%	6.7*	?	13µM*	14.6µM*	TbPYK inh=7.08µM*;TbPYK ADP-Glo=10µM*
O=C(NCc1ccccc1)C1CCN(S(=O)(=O)Cc2ccccc2)CC1	.	22.5%	.	.	.	.	.	.	.
CC(C)c1nnc(NC(=O)c2nc(S(=O)(=O)Cc3ccccc3F)ncc2Cl)s1	-6.1%	20µM*	?	-11.7%	?	8.44*	3.16µM*	18.4µM*	20.6µM*
[O-]/[N+](=C/c1ccc(F)cc1)c1ccc(Cl)cc1	-3.0%	31.6µM*	-0.3	?	0.0%	23.8*	?	-12.8%	6.2%
CCN(CC)C(=O)CSc1nnc(COc2ccc(OC)cc2)n1N	-1.3%	-1.1%	9.6	-8.1%	6.6%	.	.	.	.
NC(=O)CC(NC(=O)c1ccccc1)c1ccc(N2CCN(c3ccc(F)cc3)CC2)c([N+](=O)[O-])c1 (centres undefined)	-3.9%	3.5%	-7.1	-10.2%	-10.7%	.	.	.	.
CCOC(=O)COc1ccc(Br)cc1/C=C\c1[nH]c(=O)[nH]c(=O)c1[N+](=O)[O-]	-2.2%	22.4µM*	-31.5	-20.4%	-3.8%	4.23*	3.16µM*	?	?
CCOC(=O)c1[nH]cc(-c2ccccc2)c1N1CCOCC1	-5.0%	22.4µM*	-1.6	5.32µM*	6.2%	21.2*	?	14.1%	?
O=C(NC(=S)Nn1cnnc1)c1ccccc1Cl	-2.1%	-16.4%	11.1	?	1.0%	.	.	.	.
CC(=O)Nc1ccc(S(=O)(=O)NCC(=O)NCCc2ccc(S(N)(=O)=O)cc2)cc1	-4.1%	10.6%	0.5	-11.5%	-0.4%	.	.	.	.
CCOC(=O)C1C(=O)NC(SCC(=O)Nc2nccs2)=C(C#N)C1c1ccccc1OCC (centres undefined)	-1.2%	35.5µM*	1.3	2.67µM*	-1.4%	11.9*	?	16.0%	?
Cc1ccc(-n2ncc3c(N(C)C)ncnc32)cc1Cl	.	17.9%	.	.	.	.	.	.	.
O=C(Oc1ccccc1/C=C\C(=O)c1cc2ccccc2o1)c1ccccc1	-0.2%	?	4.7	-10.9%	-12.5%	3.98*	?	?	-11.3%
COc1ccc2cc(CNc3ccccc3)c(=O)n(CC(=O)Nc3ccc(C(C)=O)cc3)c2c1	.	2.9%	.	.	.	.	.	.	.
O=C1NC(=O)/C(=C/c2ccc(-c3ccc(F)cc3O)o2)S1	.	12.6µM*	-14.4	.	.	.	.	.	.	USP1 UbRho=52.7µM*
COc1cc(/C=C2/C(=O)c3cccc([N+](=O)[O-])c3C2=O)c(Br)cc1O	-10.3%	20µM*	4.0	1.5µM*	3.4%	7.52*	3.16µM*	?	?	TbPYK inh=25.1µM*;TbPYK ADP-Glo=-17.3%
O=C(COc1ccccc1[N+](=O)[O-])Nc1cc(-c2nc3cc(Cl)ccc3o2)ccc1Cl	.	24.7%	.	.	.	.	.	.	.
COc1ccc(C(C2C(=O)CC(C)(C)CC2=O)C2C(=O)CC(C)(C)CC2=O)cc1COCC(F)(F)F	-1.3%	20µM*	-6.1	6.7µM*	-1.9%	5.97*	?	26.0%	11.3%
COc1ccc(-n2nc(C(=O)N3CCCCC3C)c3c4ccccc4n(C)c3c2=O)cc1Cl (centres undefined)	.	-14.0%	.	.	.	.	.	.	.
SMILES	PTAP TSG101 blk	VDR inhibitor	TSHR antagonist	PLK1 PBD inh	uPA generation	VDR inh confirm	VDR FP fluor	VDR bla reporter	VDR cytotox	others
COc1ccccc1N1C(=O)C=C(Sc2nc(C)cc(C)n2)C1=O	-4.4%	?	1.7	2.99µM*	-0.6%	2.82*	3.16µM*	20.6µM*	?	TbPYK inh=2.51µM*;TbPYK ADP-Glo=3.16µM*
CSc1nnc(NC(=O)c2nc(S(=O)(=O)Cc3ccccc3F)ncc2Cl)s1	3.0%	20µM*	-46.4	?	-3.2%	5.97*	7.94µM*	7.31µM*	11.2µM*
CCc1ccc(NC(=O)CN2C(=O)CSc3ccc(S(=O)(=O)N(C)C)cc32)cc1	.	11.4%	.	.	.	.	.	.	.
Cc1ccc(-n2nnnc2C(Cl)(Cl)c2nnnn2-c2ccc(C)cc2)cc1	-1.4%	6.31µM*	-13.2	1.06µM*	-17.3%	3.36*	?	?	?	TbPYK inh=1.58µM*;TbPYK ADP-Glo=2.24µM*
CCSc1nc(-c2ccccc2)c(C#N)c(=O)[nH]1	-7.3%	-2.8%	-10.7	-4.6%	-2.9%	.	.	.	.
C=CCn1c2ccccc2c(=O)c2cc(C#CC3(O)CCCCC3)ccc21	-2.3%	-16.9%	-16.1	7.1%	?	.	.	.	.
Cc1cc(C)cc(OCC(=O)N(Cc2ccc(C)o2)C2CCS(=O)(=O)C2)c1 (centres undefined)	.	8.3%	.	.	.	.	.	.	.
CCOC(=O)c1nn(-c2ccccc2C)c(=O)c2c(N)scc12	-5.7%	35.5µM*	7.9	-14.2%	-5.3%	?	?	21.1%	-27.4%
